14-3-3 Bad PPI: disrupts binding of bovine 14-3-3 zeta to phospho-Bad peptide | 220,000 compounds, 0.71% hits | TR-FRET 14-3-3zeta/Dy647-pBad peptide displacement, 1 h | inhibition, % at 21.7 µM;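 active means inhibition above about 70%, limit read from the data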;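 further: 0% = full 14-3-3 plus peptide FRET controls and 100% = background without 14-3-3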
Target sequence (P63103 whole entry, looked up): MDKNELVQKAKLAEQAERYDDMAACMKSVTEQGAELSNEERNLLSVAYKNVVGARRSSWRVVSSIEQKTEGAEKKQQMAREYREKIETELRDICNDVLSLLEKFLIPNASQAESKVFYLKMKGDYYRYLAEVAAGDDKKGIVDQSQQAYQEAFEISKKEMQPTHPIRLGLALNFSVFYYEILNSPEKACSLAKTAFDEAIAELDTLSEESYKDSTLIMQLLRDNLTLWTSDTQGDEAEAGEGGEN
Mcl1-Noxa inh: disrupts binding of human Mcl-1 to Noxa peptide | Q07820 | TR-FRET Mcl-1/Noxa peptide binding, 2 h | inhibition, % at 21.7 µM | 220,000 compounds, 1.5% hits | AID 1022;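 active means compounds that cut the protein-peptide binding signal by more than 50% relative to plate controls in a single-dose test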;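 further: His-tagged Mcl-1 with rhodamine Noxa BH3 peptide and terbium anti-His antibody; 0% = Mcl-1 plus Noxa peptide wells and 100% = peptide-only wells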
Target sequence (Q07820 whole entry, looked up): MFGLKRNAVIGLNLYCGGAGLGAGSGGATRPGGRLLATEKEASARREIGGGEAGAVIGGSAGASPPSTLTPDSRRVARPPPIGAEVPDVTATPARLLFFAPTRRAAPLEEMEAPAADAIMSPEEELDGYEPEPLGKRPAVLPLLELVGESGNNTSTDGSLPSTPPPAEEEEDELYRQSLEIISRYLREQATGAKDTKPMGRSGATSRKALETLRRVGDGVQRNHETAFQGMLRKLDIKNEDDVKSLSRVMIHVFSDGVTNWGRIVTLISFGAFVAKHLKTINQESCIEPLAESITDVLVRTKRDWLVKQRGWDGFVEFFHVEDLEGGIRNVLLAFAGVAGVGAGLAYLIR
Mcl1 Bid PPI: Mcl-1/Bid interaction inhibition; AID 1021; TR-FRET Mcl-1/Bid-Dy647 peptide binding, 1536-well; Q07820; inhibition, % at 21.7 µM; 220,000 compounds, 0.97% hits;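 active means compounds that cut the binding signal by more than half at the single screening dose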;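 further: His-tagged Mcl-1 with europium anti-His antibody binding Bid BH3 peptide; 0% = Mcl-1 plus peptide wells and 100% = peptide-only wells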
MCL1 BIM primary: disrupts human MCL1 binding to BIM-BH3 peptide. inhibition, % at 10.9 µM. Q07820. AID 2057. 320,000 compounds, 0.68% hits. GST-MCL1 / FITC-Bim-BH3 fluorescence polarization;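 active means inhibition above the mean inhibition of all tested compounds plus 3 SD, set per campaign, cut at about 40% in these data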;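 further: 0% = DMSO wells and 100% = unlabeled Bim-BH3 peptide control; higher means more loss of mP so more displacement of Bim peptide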
Bim-Mcl-1: human Bim-Mcl-1 interaction inhibition; Q07820; Bead-based flow cytometry, Bim peptide-Mcl-1 binding; inhibition, % at 10 µM; 190,000 compounds, 0.1% hits; AID 1009; in the data active means inhibition above about 40%;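 further: 0% = no compound tracer wells and 100% = peptide blocker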
Bcl-xL conf: counter-screen for MCL1 inhibitors: confirmation of human Bcl-xL inhibitors. 1,700 compounds, 54% hits. inhibition, % at 10.9 µM. GST-Bcl-xL / FITC-Bim BH3 peptide FP binding. shares compounds with MCL1 BIM primary;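 active means inhibition above a cutoff equal to the mean inhibition of all tested compounds plus 3 SD, cut at about 30% in these data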;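 further: 0% = DMSO wells and 100% = unlabeled Bim BH3 control peptide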
MCL1 inh confirm: confirmation of human MCL1 and BIM-BH3 interaction inhibitors. AID 2168. shares compounds with MCL1 BIM primary. 1,700 compounds, 61% hits. GST-MCL1 / FITC-Bim-BH3 fluorescence polarization. inhibition, % at 10.9 µM;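 active means inhibition above the average of all tested compounds plus 3 SD, cut at about 40% in these data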;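 further: 0% = DMSO wells and 100% = unlabeled Bim-BH3 control peptide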
Numbers without * were called inactive; nt = not tested or not shown; + = active, no number; [ ] = dose if it differs, or a comment. This is a sample that favours compounds with a hit; in the whole collection about 2.5% have one here.

SMILES	14-3-3 Bad PPI	Mcl1-Noxa inh	Mcl1 Bid PPI	MCL1 BIM primary	Bim-Mcl-1	Bcl-xL conf	MCL1 inh confirm
CCOc1ccc(N=C2NC(=O)S/C2=C\c2ccc(N(C)C)cc2)cc1	13	14	-75	80*	2	96*	113*
Cc1ccc(/C=N/n2cnc3sc(-c4ccccc4)cc3c2=O)o1	5	13	6	67*	0	8	12
CCC(CC)C(=O)Nc1cccc(C(=O)Nc2nnc(C)s2)c1	-6	3	-10	1	1	nt	nt
O=C(COc1ccccc1)Nc1ccc2[nH]c(=O)[nH]c2c1	-5	19	-34	-2	-1	nt	nt
CN1C(=O)c2ccccc2NC(=O)[C@]12O[C@@H]2c1cccc(O)c1	3	16	-96	65*	nt	56*	69*
CCCNc1sc(S(=O)(=O)CCC)nc1S(=O)(=O)c1ccc(C)cc1	-5	5	-7	0	-1	nt	nt
COc1cc(CN2CCN(S(=O)(=O)c3ccc(F)cc3)CC2)cc(OC)c1OC	11	4	8	4	-4	nt	nt
O=[N+]([O-])c1nn(-c2ccc3c(c2)OCCO3)n(O)c1=NCc1ccc(F)cc1Cl	-9	10	-17	67*	-3	10	0
CCN(CC)c1ccc(/C=N/N2CCOCC2)cc1	0	23	-43	-3	0	nt	nt
CC(=O)N1c2ccccc2C(=O)C1N1CCCCC1 (configuration not stated)	-15	-19	-6	69*	-5	52*	63*
CCN(CC)C(=O)C1=C(C)NC(=O)NC1c1ccccc1F (configuration not stated)	5	8	-18	66*	0	23	27
CCOC(=O)c1c(CSc2nc(C)cc(C)c2C#N)n(C)c2cc(Br)c(OC(C)=O)cc12	-24	-16	-33	10	-3	nt	nt
O=C(O)c1ccc(OCC(O)Cn2cnc3ccccc32)cc1 (configuration not stated)	66	22	20	-1	-3	nt	nt
CC(=O)N=c1c(C#N)cc2c(=O)n3cccc(C)c3nc2n1Cc1ccco1	-2	15	-16	16	nt	nt	nt
C=CCn1c(O)c(N=NC(=O)c2ccccc2NS(=O)(=O)c2cccs2)c2ccccc21	3	16	-12	49*	10	79*	120*
CNC(=O)c1cc(C(=O)c2ccc(C(F)(F)F)cc2F)c[nH]1	-8	7	-11	66*	0	2	6
CS(=O)(=O)Nc1ccccc1C(=O)Nc1ccccc1C(=O)N1CCCC1	nt	nt	nt	-3	nt	nt	nt
COc1ccc(-c2nc3nc(SC)nn3cc2C)cc1F	6	-1	-12	3	1	nt	nt
COc1ccc(Nc2nnc(SCc3cc(=O)n4ccsc4n3)s2)cc1	5	44	-34	68*	-1	-4	-3
CCn1c(O)c(/C=N/N=C/c2ccccc2)c2ccc(C3=NNC(=O)CC3)cc21	2	-2	-59	90*	-1	96*	109*
Oc1ccc(C2C[C@H]3CC[C@@H]2C3)cc1O (some centres not stated)	nt	nt	nt	25	nt	nt	nt
c1ccc(-n2c(-c3ccncc3)nnc2N2CCOCC2)cc1	-11	8	-26	-6	-1	nt	nt
N#Cc1c(/N=C/c2ccccc2)oc(-c2ccccc2)c1-c1ccccc1	-4	-4	-23	4	2	nt	nt
O=c1[nH]c(=O)n(-c2cc(Br)c(O)c(Br)c2)cc1Br	nt	nt	nt	-4	nt	nt	nt
COC(=O)c1c(C)[nH]c(C(C)=O)c1C	-6	8	1	8	-3	nt	nt
SMILES	14-3-3 Bad PPI	Mcl1-Noxa inh	Mcl1 Bid PPI	MCL1 BIM primary	Bim-Mcl-1	Bcl-xL conf	MCL1 inh confirm
CC1(C)CC(=O)C2=C(C1)OC(N)=C(C#N)C2c1ccccc1[N+](=O)[O-] (configuration not stated)	-14	14	-52	186*	-1	93*	114*
O=C(O)C1Nc2c(Cl)cc(Cl)c(Cl)c2C2C=CCC12 (configuration not stated)	nt	nt	nt	103*	nt	123*	168*
CC(C(=O)Nc1ccc(C(=O)O)c(O)c1)N1C(=O)/C(=C\c2ccco2)SC1=S (configuration not stated)	nt	nt	nt	91*	nt	46*	80*
Cc1ccc(C(=O)OCC(=O)NC(=O)c2ccc(C(C)(C)C)cc2)c(O)c1	nt	nt	nt	70*	nt	-4	-6
N/C(Cc1ccc(Cl)cc1)=N\OC(=O)C1CCCCC1	7	-4	-10	-3	1	nt	nt
O=C(O)c1ccc2c(c1)C(=O)/C(=C/c1ccccc1)C2=O	2	64*	-20	92*	4	45*	66*
CCNc1ccccc1CP(=O)(c1ccccc1)c1ccccc1O (configuration not stated)	nt	nt	nt	+	nt	30	18
COC(=O)C1=C(C(=O)OC)C(c2ccccc2O)c2sc(=O)[nH]c2S1 (configuration not stated)	-5	56*	-9	54*	7	22	54*
CCOc1cccc(-c2nnc3sc(COc4ccc(C)cc4)nn23)c1	-2	nt	-8	-3	2	nt	nt
CCc1cc(=O)oc2cc(OCC(=O)N3CC[C@@]4(O)CCCC[C@H]4C3)ccc12	nt	nt	nt	-2	nt	nt	nt
Cc1ccccc1C(=O)Nc1ccnn1C1CCN(C2CCSCC2)CC1	nt	nt	nt	36	nt	nt	nt
CCOC(=O)c1c(C)[nH]c(C2=NNC(=Nc3ccc(OCC)cc3)SC2)c1C	4	-22	-65	70*	-7	21	13
Cc1nc(NC(=O)CC(C)C)sc1-c1csc(Nc2ccc(Cl)cc2Cl)n1	22	18	-7	-1	-5	nt	nt
Cc1ccc(/C=C2/NC(=O)N(Cc3ccc(Br)cc3)C2=O)o1	-15	19	-15	46*	-1	-2	21
O=C(Nc1ncc2c(n1)CC(c1cccc(Cl)c1)CC2=O)c1ccco1 (configuration not stated)	nt	nt	nt	-14	nt	nt	nt
COc1ccc(-n2nc(C)cc2N)cc1	-10	7	-20	-1	-4	nt	nt
N#CC(c1nc2ccccc2nc1N1CCCC1)S(=O)(=O)c1ccccc1 (configuration not stated)	37	19	-25	70*	-3	75*	76*
CN(CCC#N)C(=O)COC(=O)c1c2c(nc3ccccc13)/C(=C/c1ccco1)CC2	-10	85*	63*	67*	22	40*	48*
N#CC(C#N)=C1C=CC=CN1/C(=C\c1ccccc1)C(=O)c1cccs1	18	63*	22	42*	-3	37*	65*
COc1ccc(Cl)cc1CN1CCN(c2nc(C)cc(C)c2C#N)CC1	-1	14	-8	85*	-1	57*	82*
Cc1ccc(C=Nc2cccnc2N)cc1	-5	16	-11	70*	3	11	13
COc1ccc(CNC(=O)C(C#N)c2nc3ccccc3nc2N2CCCC2)cc1 (configuration not stated)	-11	-12	-5	54*	-2	63*	75*
O=S(=O)(O)c1cccc2c(N=Nc3ccc(O)c4ncccc34)cccc12	nt	nt	nt	72*	nt	34*	82*
Cc1ccc(N=Cc2c(O)ccc3ccccc23)cc1F	7	34	-3	13	-2	nt	nt
CCSC1=N/C(=C\c2ccc(-c3ccccc3[N+](=O)[O-])o2)C(=O)S1	9	48	-19	90*	-1	120*	141*
COc1ccc(-c2cc(=O)oc3c(C)c(OCC(=O)N[C@@H](Cc4ccc(O)cc4)C(=O)O)ccc23)cc1	nt	nt	nt	5	nt	nt	nt

Screens from PubChem.
